Experimental data taken from PubChem BioAssay (Tox21).
Records with an inconclusive call do not appear. The source made the active and inactive calls. The call rests on the fitted dose curve; in most records, active means well fitted curve in the direction sought with a large enough effect in the repeat runs; inconclusive means weak or mixed curves; inactive means no such curve, though single readings can be large; an effect the other way counts as inactive or inconclusive.

Experiments:
[1] = A CellTox Green Cytotoxicity Assay to monitor cytotoxicity in HEK293 cells - 40 hour (AID 1224871); further: nearly all actives have a fitted effect of over 45% in size; further: potency means the concentration at half of the fitted maximal effect
How it was run: (§1)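 Each value comes from one timepoint of a single continuous run in which HEK293 cells with CellTox Green were exposed to compound for up to 40 h at 37 C, dye fluorescence rising with cell death.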

[2] = qHTS RealTime-Glo MT Cell Viability Assay in HEK293 cells - 16 hour (AID 1224872); further: top concentration of the series differs between compounds; nearly all actives have a fitted effect of over 50% in size
How it was run: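 Quantitative high-throughput screen of the Tox21 10K library in HEK293: cells and RealTime-Glo reagents plated together, compound added at 5 h, luminescence monitored through 40 h at 37 C.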

[3] = qHTS RealTime-Glo MT Cell Viability Assay in HepG2 cells - 8 hour (AID 1224873); further: nearly all actives have a fitted effect of over 55% in size
How it was run: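 HepG2 cells (600/well) mixed with RealTime-Glo MT reagent, settled 5 h at 37 C/5% CO2 before compound addition. Nonlytic NanoLuc luminescence from viable-cell prosubstrate reduction read repeatedly during 40 h treatment at 37 C.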

[4] = qHTS RealTime-Glo MT Cell Viability Assay in HEK293 cells - 40 hour (AID 1224874); details: RealTime-Glo luminescence; max response: active compounds read low; further: nearly all actives have a fitted effect of over 50% in size
How it was run: (§2)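 qHTS format; HEK293 cells with NanoLuc/prosubstrate reagent, 37 C/5% CO2 for 5 h pre-dosing; compounds 23 nL in DMSO; luminescence at each time point reflects viable cells.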

[5] = A CellTox Green Cytotoxicity Assay to monitor cytotoxicity in HEK293 cells - 24 hour (AID 1224875); further: nearly all actives have a fitted effect of over 45% in size; further: potency means the concentration at half of the fitted maximal effect
How it was run: as §1

[6] = A CellTox Green Cytotoxicity Assay to monitor cytotoxicity in HepG2 cells - 16 hour (AID 1224876); further: nearly all actives have a fitted effect of over 45% in size
How it was run: (§3)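 Continuous culture of HepG2 cells with a membrane-impermeant DNA dye; rising fluorescence marks dead cells. Compound exposure lasted up to 40 h at 37 C, with reads every 8 h from 0 h.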

[7] = qHTS RealTime-Glo MT Cell Viability Assay in HepG2 cells - 32 hour (AID 1224877); further: nearly all actives have a fitted effect of over 55% in size
How it was run: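 Compound treatment began 5 h after plating HepG2 cells (600/well) with NanoLuc luciferase and prosubstrate. Plates stayed at 37 C for 40 h; luminescence was captured at six time points, 0 h through 40 h.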

[8] = A CellTox Green Cytotoxicity Assay to monitor cytotoxicity in HepG2 cells - 24 hour (AID 1224878); further: nearly all actives have a fitted effect of over 45% in size
How it was run: as §3

[9] = A CellTox Green Cytotoxicity Assay to monitor cytotoxicity in HepG2 cells - 40 hour (AID 1224879); further: nearly all actives have a fitted effect of over 40% in size
How it was run: as §3

[10] = qHTS RealTime-Glo MT Cell Viability Assay in HEK293 cells - 0 hour (AID 1224880)
How it was run: as §2
On the % scale 0 is the no-effect control and ±100 the full control effect.

N#Cc1c(Cl)cccc1Cl
inactive: Potency [1] | Potency [2] | Potency [3] | max response [4] 18.9% | Potency [5] | Potency [6] | Potency [7] | Potency [8] | Potency [9] | outcome [10]

O=[N+]([O-])c1cc(Cl)c(Cl)c(Cl)c1
active: Potency [1] 21.7 µM | Potency [5] 21.7 µM
inactive: Potency [2] | Potency [3] | max response [4] 5.08% | Potency [6] | Potency [7] | Potency [8] | Potency [9] | outcome [10]

N#CCBr
inactive: Potency [1] | Potency [2] | Potency [3] | max response [4] 6.36% | Potency [5] | Potency [6] | Potency [7] | Potency [8] | Potency [9] | outcome [10]

COc1cc(OC)nc(Oc2cccc(Oc3nc(OC)cc(OC)n3)c2C(=O)O)n1
inactive: Potency [1] | Potency [2] | Potency [3] | max response [4] -0.579% | Potency [5] | Potency [6] | Potency [7] | Potency [8] | Potency [9] | outcome [10]

CCOP(=S)(OCC)Oc1nc(Cl)n(C(C)C)n1
inactive: Potency [1] | Potency [2] | Potency [3] | max response [4] 3.99% | Potency [5] | Potency [6] | Potency [7] | Potency [8] | Potency [9] | outcome [10]

Clc1ccccc1N1CCNCC1
inactive: Potency [1] | Potency [2] | Potency [3] | max response [4] 7.31% | Potency [5] | Potency [6] | Potency [7] | Potency [8] | Potency [9] | outcome [10]

N#CCCC#N
inactive: Potency [1] | Potency [2] | Potency [3] | max response [4] 17.5% | Potency [5] | Potency [6] | Potency [7] | Potency [8] | Potency [9] | outcome [10]

Nc1c(Br)cc([N+](=O)[O-])cc1[N+](=O)[O-]
inactive: Potency [1] | Potency [2] | Potency [3] | max response [4] -10.5% | Potency [5] | Potency [6] | Potency [7] | Potency [8] | Potency [9] | outcome [10]

CCN(CC)C(C)C(=O)c1ccccc1 (stereo not drawn)
inactive: Potency [1] | Potency [2] | Potency [3] | max response [4] 2.31% | Potency [5] | Potency [6] | Potency [7] | Potency [8] | Potency [9] | outcome [10]

c1cc2c(c(N3CCNCC3)c1)OCCO2
inactive: Potency [1] | Potency [2] | Potency [3] | max response [4] -2.14% | Potency [5] | Potency [6] | Potency [7] | Potency [8] | Potency [9] | outcome [10]

COc1cc(C[C@@H](C)N)c(OC)cc1C
inactive: Potency [1] | Potency [2] | Potency [3] | max response [4] -9.2% | Potency [5] | Potency [6] | Potency [7] | Potency [8] | Potency [9] | outcome [10]

CCCSP(=S)(OCC)Oc1ccc(Cl)cc1Cl (stereo not drawn)
inactive: Potency [1] | Potency [2] | Potency [3] | max response [4] 1.03% | Potency [5] | Potency [6] | Potency [7] | Potency [8] | Potency [9] | outcome [10]

CN/C(=N\[N+](=O)[O-])NCC1CCOC1 (stereo not drawn)
inactive: Potency [1] | Potency [2] | Potency [3] | max response [4] 4.22% | Potency [5] | Potency [6] | Potency [7] | Potency [8] | Potency [9] | outcome [10]

CCCCP(CCCC)CCCC
inactive: Potency [1] | Potency [2] | Potency [3] | max response [4] -4.34% | Potency [5] | Potency [6] | Potency [7] | Potency [8] | Potency [9] | outcome [10]

O=C(NCO)NCO
inactive: Potency [1] | Potency [2] | Potency [3] | max response [4] 2.7% | Potency [5] | Potency [6] | Potency [7] | Potency [8] | Potency [9] | outcome [10]

CC(C)COP(=O)(OCC(C)C)OCC(C)C
inactive: Potency [1] | Potency [2] | Potency [3] | max response [4] 0.408% | Potency [5] | Potency [6] | Potency [7] | Potency [8] | Potency [9]

CCC#N
inactive: Potency [1] | Potency [2] | Potency [3] | max response [4] 0.0723% | Potency [5] | Potency [6] | Potency [7] | Potency [8] | Potency [9] | outcome [10]

O=c1oc2ccccc2c(O)c1C1CCCc2ccccc21 (stereo not drawn)
inactive: Potency [1] | Potency [2] | Potency [3] | max response [4] 14.6% | Potency [5] | Potency [6] | Potency [7] | Potency [8] | Potency [9] | outcome [10]

CCOC(=O)C(c1c(O)c2ccccc2oc1=O)c1c(O)c2ccccc2oc1=O
inactive: Potency [1] | Potency [2] | Potency [3] | max response [4] 4.14% | Potency [5] | Potency [6] | Potency [7] | Potency [8] | Potency [9]

NC(=O)c1cc([N+](=O)[O-])cc([N+](=O)[O-])c1
inactive: Potency [1] | Potency [2] | Potency [3] | max response [4] 4.2% | Potency [5] | Potency [6] | Potency [7] | Potency [8] | Potency [9] | outcome [10]

CNC(=O)Oc1c(C(C)(C)C)cc(C)cc1C(C)(C)C
inactive: Potency [1] | Potency [2] | Potency [3] | max response [4] -2.73% | Potency [5] | Potency [6] | Potency [7] | Potency [8] | Potency [9] | outcome [10]

COC(=O)COc1ccc(Cl)cc1Cl
inactive: Potency [1] | Potency [2] | Potency [3] | max response [4] 0.13% | Potency [5] | Potency [6] | Potency [7] | Potency [8] | Potency [9] | outcome [10]

NC1=NC(=O)C(c2ccccc2)O1 (stereo not drawn)
inactive: Potency [1] | Potency [2] | Potency [3] | max response [4] 1.11% | Potency [5] | Potency [6] | Potency [7] | Potency [8] | Potency [9] | outcome [10]
